The values below come from PubChem BioAssay (Tox21).

Molecules are shown by their SMILES. Where “and” joins values, the source holds several entries; their conditions need not be identical. Equal values may be shown once. Inconclusive results are not listed. Calls of active or inactive are those of the source. Unless noted, calls come from the whole dose curve; as a rule, active = well fitted curve in the direction sought with a large enough effect in the repeat runs; inconclusive = weak or mixed curves; inactive = no such curve, though single readings can be large; an effect the other way counts as inactive or inconclusive.

Experiment [1] is described as follows: qHTS assay to identify small molecule agonists of the vitamin D receptor (VDR) signaling pathway - cell viability counter screen (AID 743224). Note: nearly all actives have a fitted effect of over 50% in size. In a few lines:
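VDR-bla cells, 4 h after plating, exposed to compounds for 16 h at 37C; viability then read in the same wells as CellTiter-Glo luminescence after 30 min at room temperature, following the bla FRET read.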
In general terms: In qHTS, concentration-response curves come from the screen itself.

Experiment [2] can be described thus: qHTS assay to identify small molecule antagonists of the vitamin D receptor (VDR) signaling pathway - cell viability counter screen (AID 743225). Note: nearly all actives have a fitted effect of over 50% in size. Summed up:
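HEK293T VDR-bla; cpd + 1a,25-(OH)2D3 3 nM final, 16 h 37C/5% CO2; B/G FRET substrate 2 h RT; then CellTiter-Glo 30 min RT, luminescence.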

A short description of experiment [3]: qHTS assay to identify small molecule agonists of the NFkB signaling pathway - cell viability counter screen (AID 1159515; calls by dose curve; note: nearly all actives have a fitted effect of over 55% in size). Summed up:
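NFkB-bla ME-180 cells, 2,000/well, plated overnight at 37 C; compound added for 5 hr at 37 C. Viability read in the same wells as the bla reporter, by CellTiter-Glo luminescence after 30 min at room temperature.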

The nature of experiment [4]: qHTS assay to identify small molecule agonists of the endoplasmic reticulum stress response signaling pathway - cell viability counter screen (AID 1159517; calls by dose curve;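 note: HeLa cells carrying an ER stress response element beta-lactamase reporter; nearly all actives have a fitted effect of over 50% in size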). Summed up:
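CellTiter-Glo was added to wells already read for beta-lactamase FRET, and luminescence was recorded 30 min later. Cells: ESRE-bla HeLa, 1,500 per well, compound exposure 5 hr at 37 C.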

Experiment [5] in a line: qHTS assay to identify small molecule antagonists of the retinoid-related orphan receptor gamma (ROR-gamma) signaling pathway - cell viability counter screen (AID 1159520). Note: nearly all actives have a fitted effect of over 50% in size. Note: potency is the fitted concentration of half-maximal effect. Summed up: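 Tet-on ROR gamma CHO cells (1,000/well) were plated 4 hr, given compounds in DMSO for 2 hr at 37 C, then induced with 1 uM final doxycycline for 16 hr. Viability was read as ATP by CellTiter-Glo luminescence after 30 min.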

The target in experiment [6] is Nuclear receptor ROR-gamma (Homo sapiens) (UniProt P51449). The experiment is described as follows: qHTS assay to identify small molecule antagonists of the retinoid-related orphan receptor gamma (ROR-gamma) signaling pathway (AID 1159521; note: nearly all actives have a fitted effect of over 50% in size; note: potency is the fitted concentration of half-maximal effect). Summed up: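 Cells were plated, rested 4 h at 37 C, exposed to compounds for 2 h, then given 1 uM final doxycycline hyclate to induce RORγ expression. After 16 h, ONE-Glo luminescence from the ROR response element reporter was measured.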

Experiment [7] is described as follows: qHTS assay to identify small molecule agonists of the AP-1 signaling pathway - cell viability counter screen (AID 1159525; calls by dose curve; note: nearly all actives have a fitted effect of over 55% in size). Summed up: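 ME-180 AP-1-bla, 2500 cells/well, Opti-MEM + 0.5% dialyzed FBS; overnight 37 °C; cpd 15-pt titration, 5 h 37 °C; CellTiter-Glo 30 min RT; luminescence read; normalised to TOAB and DMSO controls.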
A short description of experiment [8]: qHTS assay to identify small molecule agonists of the AP-1 signaling pathway (AID 1159526; calls by dose curve).
The target in experiment [9] is Retinoic acid receptor RXR-alpha (Homo sapiens) (UniProt P19793). The experiment is described as follows: qHTS assay to identify small molecule agonists of the RXR signaling pathway (AID 1159527; calls by dose curve; note: nearly all actives have a fitted effect of over 35% in size). Summed up:
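Cells plated at 2,000/well, rested 5 hr at 37 C, pin-dosed with DMSO compound solutions, incubated 16 hr, then loaded with B/G FRET substrate for 2 hr at RT before dual-emission fluorescence reading.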

Experiment [10] is described as follows: qHTS assay to identify small molecule agonists of the RXR signaling pathway - cell viability counter screen (AID 1159529). Summed up:
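Steps: seed RXR-alpha-UAS-bla HEK 293T cells in assay medium containing 2% charcoal-stripped FBS; incubate 5 hr; add compounds in DMSO; incubate 16 hr at 37 C; after the bla read, add CellTiter-Glo and read luminescence at 30 min.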

Experiment [11] is described as follows: qHTS assay to identify small molecule antagonists of the retinoic acid receptor (RAR) signaling pathway (AID 1159552; note: nearly all actives have a fitted effect of over 50% in size). Summed up: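 Retinol at 1 uM final stimulated RARE-luciferase expression in C3RL4 cells exposed to test compounds for 6 hr at 37 C. Reduced luminescence, read 30 min after detection reagent, indicated pathway antagonism.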
Experiment [12] can be described thus: qHTS assay to identify small molecule agonists of the retinoic acid receptor (RAR) signaling pathway (AID 1159553). The conditions noted are these: C3RL4 RARE luciferase reporter, agonist, 6 h; activation: at 73.3 µM (top of the series) unless noted. Summed up:
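C3RL4 RARE-luciferase cells were seeded at 1,000/well and grown overnight at 37 C, then exposed to compounds for 6 hr at 37 C, 5% CO2. Luciferase reagent was added and luminescence was read after 30 min at room temperature.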

Experiment [13] in a line: qHTS assay to identify small molecule antagonists of the estrogen related receptor (ERR) signaling pathway - cell viability counter screen (AID 1224818). Summed up: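 ERR cells, 2,000 per well, compound added after 6 h and incubated 17.5 h at 37 C. Viability read by CellTiter-Fluor fluorescence after a further 30 min at 37 C.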
Experiment [14] can be described thus: qHTS assay to identify small molecule antagonists of the estrogen related receptor signaling pathway with the pleiotropic PPARgamma coactivator (PGC) cell viability counter screen (AID 1224822). In a few lines: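 PGC/ERR cells rested 6 h, then compound-treated 17.5 h at 37 C. CellTiter-Fluor added for 30 min at 37 C, viability measured by fluorescence intensity.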

Experiment [15] in a line: qHTS assay to identify small molecule antagonists of the retinoid acid receptor (RAR) signaling pathway - cell viability counter screen (AID 1159551). Note: nearly all actives have a fitted effect of over 35% in size. Summed up: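 C3RL4 RARE-luciferase cells, 1,000/well, incubated overnight, then dosed with compound plus 1 uM retinol (final). After 6 hr at 37 C, viability read by CellTiter-Glo ATP luminescence following 30 min at room temperature.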

Sequence of Retinoic acid receptor RXR-alpha (Homo sapiens) (P19793 whole entry, looked up): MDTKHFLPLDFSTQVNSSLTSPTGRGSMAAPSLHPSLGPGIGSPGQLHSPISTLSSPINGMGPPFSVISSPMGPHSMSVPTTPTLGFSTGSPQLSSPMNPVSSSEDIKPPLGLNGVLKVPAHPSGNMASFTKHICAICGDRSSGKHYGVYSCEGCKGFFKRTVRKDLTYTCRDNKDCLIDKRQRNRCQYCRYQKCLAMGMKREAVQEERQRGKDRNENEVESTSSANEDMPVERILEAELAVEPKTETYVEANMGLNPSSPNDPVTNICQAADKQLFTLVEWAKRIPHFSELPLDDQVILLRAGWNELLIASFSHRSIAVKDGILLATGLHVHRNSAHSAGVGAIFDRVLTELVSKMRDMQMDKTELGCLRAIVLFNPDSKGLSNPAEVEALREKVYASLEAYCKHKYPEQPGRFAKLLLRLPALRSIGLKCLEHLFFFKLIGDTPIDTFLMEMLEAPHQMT

As for `Oc1ccccc1O`, the Potency result in experiment [1], in experiment [2], in [3], in [4], in experiment [5] and in experiment [7] was “inactive” throughout. Further, the Potency entry in experiment [8], in [9], in experiment [10], in [11], in experiment [12] and in experiment [14] was “inactive” throughout. In addition, the Potency in experiment [6] is 8.74 µM (active) and 27.3 µM (active). Also, the call in experiment [13] was inactive.
As to `C=C(C)c1cccc(C(=C)C)c1`, the Potency result in experiment [1], in experiment [2], in experiment [3], in experiment [4], in experiment [5] and in [6] was “inactive” each time. Moreover, the Potency entry in experiment [7], in experiment [8], in experiment [9], in experiment [10], in experiment [15] and in experiment [11] was “inactive” each time. In addition, the Potency result in experiment [12] was “inactive”.
Consider `CCCCCCCCCCC[C@@H](C[C@@H]1OC(=O)[C@H]1CCCCCC)OC(=O)[C@H](CC(C)C)NC=O`, for which the Potency result in experiment [3], in experiment [4], in experiment [7], in [8], in experiment [9] and in experiment [10] was “inactive” throughout. In addition, the Potency entry in experiment [15], in experiment [11] and in experiment [12] was “inactive” throughout. The Potency is 11.9 µM (active) in experiment [5] and 16.8 µM (active) in experiment [6].
For `Cc1c(C)c2c(c(C)c1O)CC[C@@](C)(CCC[C@H](C)CCC[C@H](C)CCCC(C)C)O2`, the Potency entry in [1], in [2], in experiment [3], in experiment [4], in [5] and in experiment [6] was “inactive” each time. For the same compound, the Potency result in [7], in experiment [8], in [9], in experiment [10], in experiment [15] and in experiment [12] was “inactive” throughout.
With `C#Cc1ccc(-c2ccccc2F)cc1`, the Potency result in [1], in [2], in experiment [3], in experiment [4], in [5] and in experiment [6] was “inactive” each time. In addition, the Potency result in [7], in experiment [8], in [9], in [15], in experiment [11] and in experiment [12] was “inactive” throughout.
`Cc1c(N)cccc1C(F)(F)F`: the Potency entry in experiment [1], in [2], in experiment [3], in experiment [4], in [5] and in experiment [6] was “inactive” throughout. In addition, the Potency entry in [7], in [8], in experiment [9], in experiment [10], in experiment [15] and in experiment [11] was “inactive” each time. Further, the Potency entry in experiment [12] is “inactive”.
Take `CC(=O)OCC=C(C)C`: the Potency result in [1], in experiment [2], in [3], in [4], in experiment [5] and in experiment [6] was “inactive” throughout. Besides, the Potency entry in experiment [7], in [8], in experiment [9], in [10], in experiment [15] and in experiment [11] was “inactive” in each case. Further, the Potency result in [12] is “inactive”.
In the case of `Cc1cccc(C(=O)O)c1O`, the Potency result in [1], in experiment [2], in experiment [3], in [4], in experiment [5] and in [6] was “inactive” throughout. For the same compound, the Potency result in experiment [7], in experiment [8], in experiment [9], in experiment [10], in experiment [15] and in experiment [11] was “inactive” in each case. Besides, the Potency result in experiment [12] is “inactive”.
